Yeast superoxide: caloric restriction mimetics inhibiting age-related superoxide in yeast; S. cerevisiae aged cells, superoxide DHE fluorescence; stronger effect = lower value; superoxide response (% of plate mean), % at 10 µM; 0.18% of 330,000 active; AID 2690;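 active = superoxide response under a set limit, about three screen SD below normal, cut at about 65% in these data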;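 also: yeast aged for seven days with compound at 30 °C before DHE staining; 100% = average MFI of all compound-treated wells on the plate with controls excluded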
UBC13 polyUb: blocks human UBC13 polyubiquitin chain formation; inhibition, % at 20 µM; P61088; AID 485273; 0.47% of 330,000 active; TR-FRET; in the data active = inhibition above about 45%, passing the limit was not always enough; inconclusive = no clear call, values can overlap the other calls
Target sequence (P61088 whole entry, looked up): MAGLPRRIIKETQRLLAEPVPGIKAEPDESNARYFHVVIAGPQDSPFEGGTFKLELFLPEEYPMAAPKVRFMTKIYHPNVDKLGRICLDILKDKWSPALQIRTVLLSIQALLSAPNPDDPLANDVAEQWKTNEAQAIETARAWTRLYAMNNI
dFosB act-1: activators of mouse delta FosB homodimer | purified delta FosB, TAMRA-CDK5 oligo fluorescence polarization; percent of positive-control signal above neutral wells | AID 493131 | activation, % at 25 µM | 0.99% of 340,000 active | P13346;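 active = mean activation above about 17%, with every replicate also reaching it, limit read from the data, passing the limit was not always enough; inconclusive = only one of the two conditions met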
Target sequence (P13346 whole entry, looked up): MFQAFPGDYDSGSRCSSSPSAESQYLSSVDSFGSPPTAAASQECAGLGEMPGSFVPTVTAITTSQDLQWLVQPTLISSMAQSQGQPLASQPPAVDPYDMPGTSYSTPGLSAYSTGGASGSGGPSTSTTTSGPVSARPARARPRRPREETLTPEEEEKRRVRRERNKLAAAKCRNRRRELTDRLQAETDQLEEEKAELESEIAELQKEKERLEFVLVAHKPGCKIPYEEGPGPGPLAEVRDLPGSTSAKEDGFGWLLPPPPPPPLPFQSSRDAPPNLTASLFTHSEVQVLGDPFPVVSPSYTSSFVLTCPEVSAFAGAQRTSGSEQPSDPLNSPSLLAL
NR3A LBD binder: NR3A (human) ligand-binding domain modulation. NR3A LBD differential scanning fluorimetry, Tm shift; 0% = protein alone, 100% = glycine-bound protein. Tm shift relative to glycine control, % at 25 µM. 2.5% of 340,000 active. AID 1259313;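 active = melting temperature shift of at least 10% of the positive control shift, at one fixed dose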
NALP1 yeast inh: blocks the NALP1 inflammasome reconstituted in yeast | 0.61% of 280,000 active | S. cerevisiae NALP1/ASC/caspase-1 growth, X-gal OD620, 72 h | inhibition, % at 10 µM; in the data active = inhibition mostly above about 24%, no sharp cut-off; inactive = mostly below about 32%
dFosB act-2: enhances mouse delta FosB homodimer binding to DNA. shares compounds with dFosB act-1. purified delta FosB, TAMRA-CDK5 oligo fluorescence polarization; normalised: neutral wells 0, positive control 100. activation, % at 24.9 µM. 2,400 tested, under 10 active;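 active = highest replicate activation at or above 34% and every replicate reaching that threshold; inconclusive = meets only one of the two criteria; inactive = meets neither criterion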;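 also: higher polarization means more probe DNA bound by delta FosB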
Numbers without * were called inactive; ? = inconclusive; . = not tested or not shown. Sampled rows, rich in hits. Any-hit rate of the full collection: about 4.3%.

SMILES	Yeast superoxide	UBC13 polyUb	dFosB act-1	NR3A LBD binder	NALP1 yeast inh	dFosB act-2
COc1ccc(-c2nnn(CC(=O)N(Cc3ccccc3Cl)C(C(=O)NCC3CCCO3)c3ccco3)n2)cc1OC (configuration not stated)	86	2	5	3	38	.
COc1ccccc1NC(=S)NCc1ccco1	87	2	-1	0	17	.
CCC(=O)c1ccc(N2CCN(C(=O)COc3ccccc3F)CC2)c(F)c1	102	4	3	0	1	.
Cc1ccc(C(=O)OCC(=O)Nc2cccc(Cl)c2C)c(O)c1	87	22	20*	0	7	0
CCc1ccc(OCC(=O)NC(=S)Nc2ccc(C(=O)O)cc2)cc1	91	1	1	1	21	.
Cc1cccc(Nc2nc(NCc3ccco3)nc(N)c2[N+](=O)[O-])c1	88	3	5	-2	2	.
COc1ccc(Br)cc1CNC(=O)C1CCN(c2nnc(N3CCCC3=O)s2)CC1	79	-2	43*	-2	-7	2
Cc1ccc(/C=N/NC(=O)c2cc3c(ccc4ccccc43)o2)o1	.	-8	25*	-2	21	-1
COc1cc(C(CCN2CCCC2)c2c(OC)cc(OC)c3c(C)cc(=O)oc23)cc(OC)c1OC (configuration not stated)	.	13	3	-1	4	.
c1ccc2c(-c3c[nH]c4ccccc34)c3ccccc3nc2c1	100	5	5	0	11	.
COc1ccc(-c2cc3c(=O)n(CC(=O)NCc4ccc(F)cc4)ncn3n2)cc1	87	-13	101*	0	10	?
C/C(=N\NC(=O)c1nnn(-c2nonc2N)c1CSc1ccccc1)c1ccco1	105	-18	38*	5	14	4
O=C(Cn1cnc2c(oc3nc4c(cc32)CCCC4)c1=O)Nc1cccc(Cl)c1	73	1	20*	3	-5	-1
COc1ccc(OCC(O)CN2CCC(CN3C(=O)c4cccc5cccc(c45)C3=O)CC2)cc1 (configuration not stated)	98	30	45*	-2	.	2
CCC(C)C(NC(N)=O)C(=O)Nc1ccc(OCc2ccccc2)cc1 (configuration not stated)	106	-1	43*	1	.	6
CC(C)(C)c1ccc(C(=O)Nc2ccc3c(c2)C(=O)NC3=O)cc1	110	-20	3	1	18	.
Cc1ccc(COc2ccc(/C=N/NC(=O)c3nnn(-c4nonc4N)c3COc3ccc(F)cc3)cc2)cc1	91	-16	48*	21*	.	0
Cc1c(CNC(=O)c2c([N+](=O)[O-])cnn2C)cnn1C	91	2	2	0	-2	.
Cc1cc(OCC(=O)Nc2ccccc2N2CCOCC2)c(C(C)C)cc1Cl	93	-6	-5	1	.	.
Cc1ccccc1NC(=O)CSc1nc2scc(C)c2c(=O)[nH]1	92	0	28*	4	8	3
O=C(N/N=C\c1c(O)ccc2ccccc12)c1cncc(Br)c1	83	-69	5	0	0	.
O=C(Nc1nc2c(F)c(F)c(F)cc2s1)c1ccco1	98	7	30*	1	8	2
Cc1nc(SCC(=O)NCC2CCCO2)c2cc(-c3ccccc3)sc2n1 (configuration not stated)	96	9	-16	-1	.	.
C=CC(C)(C)c1c2occc2c(O)c2ccc(=O)oc12	124	-32	2	-4	.	.
O=C(Cn1cnc2c(nnn2Cc2ccccc2F)c1=O)N1CCN(c2ccccc2)CC1	128	-2	-6	-1	7	.
SMILES	Yeast superoxide	UBC13 polyUb	dFosB act-1	NR3A LBD binder	NALP1 yeast inh	dFosB act-2
O=C(c1ccc(Cn2c(=S)[nH]c3ccc(Br)cc3c2=O)cc1)N1CCN(C2CCCCC2)CC1	111	38	31*	0	-1	5
COc1ccc(Cl)cc1NS(=O)(=O)c1cn(C)nc1C	104	-2	7	-1	-2	.
Cc1c(C(=O)OCC(=O)Nc2ccc(S(N)(=O)=O)cc2)oc2c1ccc1ccccc12	99	6	29*	18*	-1	2
CCCCCC1=CCC/C1=N\NC(=O)c1ccc2c(c1)OCO2	112	4	0	2	11	.
CC(NC(=O)c1cc(S(=O)(=O)N2CCOCC2)ccc1N1CCCC1)c1ccc(Cl)c(Cl)c1 (configuration not stated)	109	0	-9	2	.	.
C=CCn1c(SCC(=O)Nc2ncc(Cc3ccc(Br)cc3)s2)nnc1-c1ccncc1	106	3	37*	-2	22	5
Cc1ccc(C(=O)NCCNc2nc3cc(C)c(C)cc3cc2C)cc1	101	31	41*	0	10	1
COc1ccccc1NC(=O)c1cc(S(=O)(=O)N2CCc3ccccc32)ccc1F	102	-4	30*	1	-22	5
CCN(CC)CCN(C(=O)c1cc2c(ccc3ccccc32)oc1=O)c1nc2cc3c(cc2s1)OCCO3	110	24	71*	1	12	0
O=C(CNC(=O)c1ccc(-c2ccccc2)cc1)Nc1ccc(S(=O)(=O)Nc2ncccn2)cc1	84	12	25*	-1	15	4
CCCCCC(=O)N/N=C/c1cc(Br)c(O)c(OC)c1	88	-2	-5	3	19	.
C[C@H]1CN([C@@H](C)CO)C(=O)c2cc(NC(=O)Nc3cccc4ccccc34)ccc2O[C@@H]1CN(C)Cc1ccc(-c2ccccc2)cc1	88	1	38*	11*	.	1
O=C(CSc1nc2ccccc2c(=O)n1Cc1ccc(Cl)cc1)NCc1cccs1	124	19	27*	-4	.	0
O=C(N/N=C/c1cc([N+](=O)[O-])ccc1Cl)c1ccc2nc[nH]c2c1	89	-20	35*	-9	-24	2
Cc1cccc(CCNC(=O)C2CCC(=O)N(Cc3ccccc3F)C2)n1 (configuration not stated)	110	5	-4	2	0	.
C=CCNC(=O)c1c(N)n(-c2ccc3c(c2)OCO3)c2nc3ccccc3nc12	99	-30	0	-4	13	.
O=C(N/N=C/c1ccc(OC(=O)c2cccc(F)c2)cc1)c1cccnc1	94	-2	94*	0	15	-1
O=C(Nc1nc(-c2ccccn2)cs1)c1ccc([N+](=O)[O-])o1	91	-25	-3	-5	-3	.
COc1ccc(/C(C)=N/Nc2nc3ccccc3n3cnnc23)cc1OC	92	-9	.	-6	9	.
O=C(CSc1nc2c([nH]c3ccccc32)c(=O)n1-c1ccc(F)cc1)NCc1ccco1	110	-8	19*	-3	33	2
CCCc1cc(C(=O)OCC(=O)N(CCC)c2c(N)n(Cc3ccccc3)c(=O)[nH]c2=O)sc1C	92	-3	8	-3	.	.
CCOCCCn1c(=S)[nH]c2cc(C(=O)N3CCN(C4CCCCC4)CC3)ccc2c1=O	90	4	-10	0	-33	.
COc1ccc(/C=C/c2nc3ccccc3n2Cc2ccccc2OC)cc1	101	12	25*	0	23	1
